The text below walks through data of PubChem BioAssay AID434970 (Sanford-Burnham Center for Chemical Genomics, 2010).

The structures appear in SMILES notation. The whole screen tested about 11,000 compounds, of which about 310 (2.8%) were called active. No stated cut-off is given here; in the data, active means activity change below about -85%; inactive means the rest. This excerpt belongs to a sample that is enriched for actives.

This test has as its system intestinal alkaline phosphatase [Mus musculus]. In words: activators of mouse IAP, confirmation, biochemical, luminescence, single concentration (AID 434970). Conditions: purified mouse IAP, CDP-Star luminescence, 30 min, at 10 µM; activation factor: measured here: IAP activation factor, stronger effect = higher value; activity change, negative = activation: stronger effect = lower value.
Regarding `CC(=O)c1cccc(NC(=O)Nc2ccc(C(=O)N3CCOCC3)cc2)c1`, the activation factor amounted to 1.06 and the activity change, negative = activation is -6.35% (inactive).
Consider `O=C(NCCc1c[nH]c2ccccc12)Nc1cccc2ccccc12`, for which the activation factor is 1.29 and the activity change, negative = activation was -28.6% (inactive).
In the case of `Cc1ccc(NC(=O)NCC2CCN(Cc3cc(C)ccc3Cl)CC2)c(C)c1`, the activation factor is 1.87 and the activity change, negative = activation was -86.8% (active).
Turning to `O=C(Nc1ccccc1)NC1CC2CCC(C1)N2Cc1nnnn1Cc1ccc2c(c1)OCO2` (centres undefined), the activation factor is 2.23 and the activity change, negative = activation is -123% (active).
Turning to `CCOc1ccc(CCNC(=O)c2cc(-c3ccccc3)c(N3CCOCC3)s2)cc1OCC`, the activation factor came out at 1.74 and the activity change, negative = activation is -73.9% (inactive).
Take `CCNc1nc(NC(C)(C)C)nc(SC(C(C)=O)C(C)=O)n1`: the activation factor came to 1.04 and the activity change, negative = activation is -4.2% (inactive).
Turning to `Cc1cccc(Cn2cnc3c(NS(C)(=O)=O)c(C)c(C)cc32)c1`, the activation factor is 1.13 and the activity change, negative = activation is -12.6% (inactive).
The corresponding values for `CCN(CC)C(=O)CSc1nc(-c2cccs2)cc(-c2cccs2)c1C#N` are 0.778 and 22.2% (inactive).
For `CCCc1c(NC(=O)Nc2ccc(F)cc2)cnn1-c1ccccc1`, the activation factor amounted to 1.57 and the activity change, negative = activation was -57.2% (inactive).
`O=C(O)c1ccccc1NC(=S)NC(NC(=O)c1ccccc1[N+](=O)[O-])C(Cl)(Cl)Cl` (centres undefined): the activation factor amounted to 0.83 and the activity change, negative = activation is 17% (inactive).
As to `C#CCOCCOCCOCCNc1nc(N2CCN(C(=O)CCCCCCCCCCNC(=O)[C@@H](CCSC)n3cc(CCO)nn3)CC2)nc(N2CCN(C(=O)CCCCCCCCCCNC(=O)[C@H](CCSC)n3cc(CCO)nn3)CC2)n1`, the activation factor amounted to 1.78 and the activity change, negative = activation is -77.9% (inactive).
Regarding `O=C(Nc1ccccc1)Nc1ccc(Br)c(Cl)c1`, the activation factor was determined as 1.82 and the activity change, negative = activation was -82.4% (inactive).
The matching figures for `O=C(CSc1nnc(-c2ccncc2)n1CC1CCCO1)Nc1nccs1` (centres undefined): 1.03 and -2.65% (inactive).
With `COc1ccc(C2/C=C\CN(S(=O)(=O)c3ccc(C)cc3)CC(=O)N2Cc2cccc(F)c2)cc1` (centres undefined), the activation factor was found to be 1.08 and the activity change, negative = activation was -8% (inactive).
On to `CC(C)c1ccc(NC(=O)C(c2ccccc2)N2CC(=O)Nc3ccccc32)cc1` (centres undefined), for which the activation factor came to 1.24 and the activity change, negative = activation is -23.8% (inactive).
For the molecule `Cc1ccc(S(=O)(=O)Nc2ccc(O)c(Sc3ncn[nH]3)c2)cc1`, the activation factor came to 0.349 and the activity change, negative = activation was 65.1% (inactive).
Turning to `O=C(Nc1ccc(Cl)cc1)C1CCN(C(=O)NC2CCCCC2)CC1`, the activation factor was 0.914 and the activity change, negative = activation is 8.6% (inactive).
For `O=C(Nc1ccc(-n2ccc(C(F)(F)F)n2)cc1)Nc1cccc(Cl)c1`, the activation factor is 1.92 and the activity change, negative = activation is -91.7% (active).
Take `O=C(NCc1csc2ccccc12)Nc1cc(Cl)cc(Cl)c1`: the activation factor came out at 2.45 and the activity change, negative = activation was -145% (active).
Regarding `COc1ccccc1C(=O)N1CCN=C1c1ccccc1`, the activation factor came to 0.974 and the activity change, negative = activation is 2.55% (inactive).
The corresponding values for `N#Cc1c2c(c(NCc3cccnc3)n3c1nc1ccccc13)CCC2` are 0.779 and 22.1% (inactive).
On to `CCOC(=O)C1(CC)NC(c2ccco2)C2C(=O)N(c3ccc(C)cc3)C(=O)C21` (centres undefined), for which the activation factor was 1.05 and the activity change, negative = activation is -4.65% (inactive).
For `COc1cccc(NC(=O)NCCCSC2CCCCC2)c1`, the activation factor was 1.68 and the activity change, negative = activation is -67.6% (inactive).
Turning to `Cc1ccc(C)c(NS(=O)(=O)c2ccc3[nH]c(=O)oc3c2)c1`, the activation factor stood at 0.111 and the activity change, negative = activation was 88.9% (inactive).
The corresponding values for `O=S1(=O)CC(O)C(Nc2ccccc2)C1` (centres undefined) are 0.942 and 5.85% (inactive).
The corresponding values for `COc1ccc(-c2noc(CCC(=O)N3CCN(c4ccc(C(F)(F)F)cc4)CC3)n2)cc1` are 1.05 and -4.65% (inactive).
Regarding `O=C(Nc1cccc(Cl)c1)Nc1nnc(-c2ccccc2)o1`, the activation factor turned out to be 1.02 and the activity change, negative = activation is -2.05% (inactive).
With `FC(F)Sc1ccc(NC(=S)NCC2CCCCC2)cc1`, the activation factor amounted to 1.45 and the activity change, negative = activation is -44.6% (inactive).
Take `C[C@]12c3[nH]c4cc(-c5ccco5)ccc4c3CCN1C(=O)[C@@H](CC(=O)NCCN1CCOCC1)C[C@@H]2C(=O)N1CCOCC1`: the activation factor was 0.997 and the activity change, negative = activation is 0.25% (inactive).
The matching figures for `C[C@H](CO)N1C[C@H](C)[C@H](CN(C)Cc2ccccc2)Oc2ccc(NC(=O)Nc3ccc(F)cc3)cc2C1=O`: 1.54 and -53.5% (inactive).
For the molecule `O=C(Nc1scc(-c2ccccc2)c1C(=O)O)c1ccco1`, the activation factor is 0.964 and the activity change, negative = activation is 3.6% (inactive).
On to `C[C@@H]1CN([C@H](C)CO)C(=O)c2cc(NC(=O)Nc3ccc(F)cc3)ccc2O[C@H]1CN(C)C(=O)Nc1ccc(C(F)(F)F)cc1`, for which the activation factor turned out to be 1.57 and the activity change, negative = activation is -57.4% (inactive).
As for `Cc1csc(NC(=O)Nc2cccc(Cl)c2)n1`, the activation factor is 1.11 and the activity change, negative = activation was -11.1% (inactive).
The matching figures for `COc1ccc(C2=NOC(Cn3nc(-c4ccccc4)cc3C(=O)NCc3ccc(C)cc3)C2)cc1` (centres undefined): 1.57 and -57.5% (inactive).
The matching figures for `O=C(Nc1cccc(Cl)c1)N1CCCC1`: 1.09 and -8.6% (inactive).
For `Cc1cccc(NC(=O)NCCCCc2ccccc2)c1`, the activation factor amounted to 2.38 and the activity change, negative = activation was -138% (active).
With `COc1cccc(NC(=O)N2CCCC2C(=O)NC(C)C)c1` (centres undefined), the activation factor is 0.971 and the activity change, negative = activation is 2.9% (inactive).
